Screens (PubChem BioAssay)
SARS 3CLpro inh-1: SARS-CoV 3CLpro protease inhibition. P0C6X7. recombinant SARS-CoV 3CLpro, quenched FRET peptide cleavage. inhibition, % at 6 µM. hit rate 0.14% among 290,000. AID 1706; in the data active = inhibition above about 12%
PrPC surface inh: cell surface PrPC inhibition, primary TR-FRET screen | hit rate 0.43% among 370,000 | AID 720596 | inhibition, % at 13.8 µM | P04156 | TR-FRET read-out; in the data active = inhibition above about 24%
Vc quorum ag: quorum light induction in luxS cqsA deficient V. cholerae; V. cholerae BH1578 lux reporter, luminescence, 6 h; activation, % at 18.7 µM; hit rate 0.16% among 350,000; in the data active = activation mostly above about 9.7%, no sharp cut-off
Mtb FBA inh: inhibits M. tuberculosis FBA enzyme; inhibition, % at 1 µM; AID 588726; purified M. tuberculosis FBA, fluorescence read-out; P9WQA3; hit rate 2.3% among 360,000; in the data active = inhibition above about 27%
Target sequence (P9WQA3 whole entry, looked up): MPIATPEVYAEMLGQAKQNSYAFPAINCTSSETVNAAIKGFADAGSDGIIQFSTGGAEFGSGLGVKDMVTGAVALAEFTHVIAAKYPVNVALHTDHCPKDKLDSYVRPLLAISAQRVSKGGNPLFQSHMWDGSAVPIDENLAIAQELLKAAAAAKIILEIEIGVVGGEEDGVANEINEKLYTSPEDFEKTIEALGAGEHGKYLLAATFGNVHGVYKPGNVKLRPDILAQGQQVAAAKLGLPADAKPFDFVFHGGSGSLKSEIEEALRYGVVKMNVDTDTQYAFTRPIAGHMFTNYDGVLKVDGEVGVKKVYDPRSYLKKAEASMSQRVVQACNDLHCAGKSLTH
GDH-TPI inh: GDH-TPI coupled enzyme inhibition counter-screen. GDH-TPI coupled enzyme counterscreen, NADH absorbance. inhibition, % at 4.8 µM. AID 588335. hit rate 1.2% among 360,000; in the data active = inhibition above about 30%
SARS 3CLpro inh-2: SARS 3CLpro inhibition, confirmation assay; shares compounds with SARS 3CLpro inh-1; QFRET protease activity assay; inhibition, % at 6 µM; hit rate 36% among 380; AID 1879; in the data active = inhibition above about 13%
Of the large screens only hits and unclear results are named; the others gave an inactive call (follow-up assays come after a bar, where shown). An excerpt weighted towards active compounds, which were near 3.9% of everything screened.

C=CCNc1oc(-c2ccc(Cl)cc2)nc1C#N	none (no result: SARS 3CLpro inh-1)
COc1cccc(-c2coc3cc4oc(=O)c(CCC(=O)O)c(C)c4cc23)c1	none
CCOc1ccc(N(CC(=O)Nc2ccc(CC)cc2)S(=O)(=O)c2c(C)[nH]c(=O)[nH]c2=O)cc1	SARS 3CLpro inh-1 14.5 | SARS 3CLpro inh-2 inactive
C=CCOc1c2ccc(C(=O)NCc3ccc(C)cc3)cc2nn1C	none
COc1ccc(S(=O)(=O)N2CCOC2CNC(=O)C(=O)NCCN(C)C)cc1 (stereo unspecified)	SARS 3CLpro inh-1 12.6 | SARS 3CLpro inh-2 inactive
CCCOC(=O)c1c(-c2ccc(C)cc2C)csc1NC(=O)C1C2CCC(O2)C1C(=O)O (stereo unspecified)	SARS 3CLpro inh-1 12 | SARS 3CLpro inh-2 inactive
CSCCC(c1nc2ccccc2[nH]1)n1c(-c2ccc(C)cc2)nc2ccccc21 (stereo unspecified)	none (no result: SARS 3CLpro inh-1, Vc quorum ag, Mtb FBA inh, GDH-TPI inh)
CCOc1ccc2c(=O)c(Oc3ccccc3OCC)coc2c1	none
O=C(NCc1ccco1)C(c1ccco1)N(Cc1cccs1)C(=O)Cn1nnc2ccccc21 (stereo unspecified)	SARS 3CLpro inh-1 14 | SARS 3CLpro inh-2 inactive
Cc1ccc(CN(C(=O)Cn2nnc3ccccc32)C(C(=O)NCc2ccco2)c2cccs2)cc1 (stereo unspecified)	SARS 3CLpro inh-1 25 | SARS 3CLpro inh-2 19
CCN1CCN(CCCNC(=O)c2cn(CCOC)c(=O)c3c2c2ccccc2n3C)CC1	none (no result: PrPC surface inh)
O=C(O)/C(=C\c1ccc(F)cc1)c1ccc(-c2ccccc2)cc1	SARS 3CLpro inh-1 13.0 | SARS 3CLpro inh-2 inactive
c1ccc2[nH]c(CN3CCOCC3)nc2c1	none
CC(C)C[C@@H](CCCc1ccccc1)CCC(=O)N(c1ccccc1)c1ccccc1	none (no result: SARS 3CLpro inh-1, Vc quorum ag, Mtb FBA inh, GDH-TPI inh)
O=c1[nH]c(=O)c2[nH]c(=S)n(-c3ccccc3)c2[nH]1	none (no result: SARS 3CLpro inh-1)
COc1ccccc1C(=O)Nc1ccc2c(c1)nc(CN1CCCCC1)n2C	none
O=C(C1CCN(S(=O)(=O)c2c(Cl)cccc2Cl)CC1)N1CCCCCCC1	none (no result: SARS 3CLpro inh-1)
O=C1/C(=C/c2cccc(Cl)c2)SC(=S)N1CCC(=O)N1CCCCC1CCO (stereo unspecified)	SARS 3CLpro inh-1 14 | SARS 3CLpro inh-2 inactive
Cc1cc(=O)oc2n[nH]c(-c3ccccc3)c12	none
Cc1cc(NC(=O)COC(=O)C(Nc2ccc(C(F)(F)F)cc2Cl)C(C)C)no1 (stereo unspecified)	SARS 3CLpro inh-1 14.3 | SARS 3CLpro inh-2 13.3
Cc1ccc(-n2nnnc2SCC(=O)NC(C(=O)O)(c2ccccc2)c2ccccc2)cc1C	SARS 3CLpro inh-1 14 | SARS 3CLpro inh-2 inactive
CCc1ccc2c(c1)C(NC(C)=O)C(=O)N2CCN1CCOCC1 (stereo unspecified)	SARS 3CLpro inh-1 14 | SARS 3CLpro inh-2 50
O=C(/C=C/c1ccccc1Cl)Nc1cccnc1	SARS 3CLpro inh-1 16 | SARS 3CLpro inh-2 21
COc1ccccc1/C=C/C(=O)c1cc(Br)ccc1OC(=O)c1ccco1	SARS 3CLpro inh-1 14.8 | SARS 3CLpro inh-2 50.0
COC(=O)C1NN=C(C(=O)c2ccc(Cl)cc2)C1c1ccc(OC)cc1 (stereo unspecified)	none
Cc1c(NC(=O)C2CCCN(S(=O)(=O)c3cccc4ccccc34)C2)c(=O)n(-c2ccccc2)n1C (stereo unspecified)	none (no result: SARS 3CLpro inh-1, Vc quorum ag, Mtb FBA inh, GDH-TPI inh)
Cc1cc(=O)[nH]c(N/N=C/c2ccccc2Cl)n1	none
CCC(=O)Oc1ccc(NC(=O)c2ccc(S(=O)(=O)N3CCCC3)cc2)cc1	none (no result: SARS 3CLpro inh-1)
COC(CNc1nc(SC)nc2sc3c(c12)CCN(C)C3)OC	none
CC(C)(C)c1ccc(NC(=O)CSc2n[nH]c(=O)n2-c2cccnc2)cc1	SARS 3CLpro inh-1 12.2 | SARS 3CLpro inh-2 inactive
O=C(NC1CCCCC1)C(c1ccco1)N(Cc1cccs1)C(=O)Cn1nnc2ccccc21 (stereo unspecified)	none
C#CCNC(=O)C[C@@H]1C[C@@]2(C(=O)OC)CC(C)(C)CC=C2N(Cc2ccccc2)C1=O	none (no result: SARS 3CLpro inh-1, Vc quorum ag, Mtb FBA inh, GDH-TPI inh)
O=C(Cc1cccs1)Nc1ccc(-c2nnc(-c3ccccc3)o2)cc1	none
COc1ccccc1C(=O)Nc1nc2ccccc2s1	SARS 3CLpro inh-1 12.9 | SARS 3CLpro inh-2 inactive
Cc1ccc(C)c(N2CCN(C(=O)CCS(=O)(=O)c3ccc4c(c3)NC(=O)C(C)S4)CC2)c1 (stereo unspecified)	SARS 3CLpro inh-1 13 | SARS 3CLpro inh-2 inactive
CCc1cc(C(=O)c2ccc(C)cc2)c(NC(=O)CCl)s1	SARS 3CLpro inh-1 19.5 | SARS 3CLpro inh-2 44.2
COc1ccc2oc(C(=O)OCC(=O)Nc3ccc(N4CCOCC4)cc3)c(C)c2c1	none (no result: SARS 3CLpro inh-1)
Cc1cc(C)cc(NS(=O)(=O)c2ccc3[nH]cc(C(=O)N4CCc5ccccc54)c(=O)c3c2)c1	SARS 3CLpro inh-1 14 | SARS 3CLpro inh-2 inactive
CC(C)CNC(=O)c1coc(=O)c(Br)c1	none
S=c1[nH]c2ccc(Cl)cc2[nH]1	none
CN(C(=O)c1cccc(NC(=O)Cc2ccc(NC(=O)C3CCN(C(=O)C4CCC4)CC3)cc2)c1)C1CCC1	none (no result: SARS 3CLpro inh-1)
COc1ccccc1/C=C1\SC(=S)N(CCC(=O)NNC(=O)c2ccccc2OC)C1=O	SARS 3CLpro inh-1 14 | SARS 3CLpro inh-2 inactive
CC1(C)C2CC=C(/C=N/NC(=S)Nc3cccnc3)C1C2 (stereo unspecified)	SARS 3CLpro inh-1 15 | SARS 3CLpro inh-2 39
COc1ccc(S(=O)(=O)c2c(O)c3ccc(C(=O)Nc4cccc(F)c4)cc3[nH]c2=O)cc1	SARS 3CLpro inh-1 13 | SARS 3CLpro inh-2 inactive
CCn1nc(-c2ccccc2)nc2c(=O)n(C)c(=O)nc1-2	SARS 3CLpro inh-1 16.8 (no result: PrPC surface inh) | SARS 3CLpro inh-2 36.6
COc1cccc(CC(=O)N2CCC(n3nccc3NC(=O)C3CCOC3)CC2)c1 (stereo unspecified)	none
O=C(CSc1ccccn1)Nc1nonc1[N+](=O)[O-]	SARS 3CLpro inh-1 41.1 | SARS 3CLpro inh-2 48.8
O=C(c1cc(=O)[nH]c2ccccc12)N1CCN(c2ccccc2)CC1	SARS 3CLpro inh-1 32.3 | SARS 3CLpro inh-2 31.4
Cc1cccc(N2CCN(C(=O)c3cc(=O)[nH]c4ccccc34)CC2)c1C	SARS 3CLpro inh-1 41.3 | SARS 3CLpro inh-2 55.1
O=C(N/N=C/c1cc(Br)c(Br)o1)C(O)c1ccccc1 (stereo unspecified)	none
COc1ccc(C(=O)Nn2cnc3scc(-c4cccs4)c3c2=O)c(O)c1	SARS 3CLpro inh-1 14 | SARS 3CLpro inh-2 inactive
O=C(N/N=C/c1ccc(OCc2ccccc2)cc1)c1cccs1	none
O=C(Cn1cc(SCc2cccc(Cl)c2)c2ccccc21)N1CCOCC1	none
COc1ccc(C)cc1NC(=O)CSc1nc2scc(C)c2c(=O)[nH]1	SARS 3CLpro inh-1 13 | SARS 3CLpro inh-2 inactive
